MARV entry inh = inhibitors of Marburg virus binding or cell entry; Marburg virus pseudotyped entry inhibition, cell reporter; Potency, µM (titrated, usually from 37.8 µM), for the others: at the highest dose activity change, negative = inhibition, usual class: inhibitors; 1.8% of 300,000 active; AID 540276; calls by dose curve; tested in HEK293 cells; note: potency is the fitted concentration of half-maximal effect
HCV inhibitor = inhibitors of hepatitis C virus infection; Huh7.5.1 HCVcc-Cre infection, luciferase reporter, 44 h; Potency, µM (doses to about 41.8 µM), inactives show at the top dose activity change, negative = inhibition, hits mostly inhibitors; 3.4% of 340,000 active; AID 651820; active = well fitted inhibition curve with a large enough effect; inconclusive = small, poorly fitted or top-dose-only effect, or another doubt; inactive = no such curve, though single readings can be large or run the other way; note: potency is the fitted concentration of half-maximal effect
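HCVcc-Cre virus at an moi near 0.5 was added right after compound to cells cultured 4 h from seeding (1,000 cells/well). Luciferase activity was determined 44 h later, 15 min after substrate addition at RT.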
Lassa entry inh = Lassa virus entry inhibition; 1.2% of 300,000 active; Lassa virus pseudotype entry inhibition, cell reporter; Potency, µM (titrated, usually from 37.9 µM), for the others: top-dose activity change, negative = inhibition, hits mostly inhibitors; calls by dose curve; tested in HEK293 cells; note: potency is the fitted concentration of half-maximal effect; nearly all actives have a fitted effect of over 50% in size
Vaccinia mCherry = inhibitors of vaccinia virus infection (mCherry reporter signal); AID 720579; Vaccinia virus mCherry reporter infection, fluorescence; Potency, µM (doses to about 36.5 µM), inactives show at the highest dose activity change, negative = inhibition, actives largely listed as inhibitors; 0.63% of 310,000 active; calls by dose curve; tested in A549 cells; note: potency is the fitted concentration of half-maximal effect; nearly all actives have a fitted effect of over 35% in size
HCMV antiviral = human cytomegalovirus inhibition; HFF cells, HCMV-luciferase reporter, 72 h; stronger effect = lower value; activity change, negative = inhibition, % at 57.5 µM; 4.5% of 410,000 active; AID 1259415; in the data active = activity change below about -60%; inconclusive = no clear call, values can overlap the other calls; inactive = above about -39%
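Inhibition of viral replication was scored as loss of reporter luminescence in HFFs infected with HCMV-luciferase (MOI 1 PFU/cell) for 72 h; compounds tested at 2 doses, normalized to buffer and Salinomycin controls.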
Vaccinia Venus = inhibitors of vaccinia virus (Venus reporter); Vaccinia virus Venus reporter expression, fluorescence; Potency, µM (top dose mostly 36.5 µM), for inactives: at the highest dose activity change, negative = inhibition, most hits filed as inhibitors; 0.46% of 330,000 active; AID 720580; calls by dose curve; tested in A549 cells; note: potency is the fitted concentration of half-maximal effect; nearly all actives have a fitted effect of over 30% in size
* hit, by the source's call; [ ] = another dose, or the depositor's remark. Most compounds without a hit are left out; they make up all but 7.8% or so of the library. % is set by controls: 0 for no effect and ±100 for the full control effect.

Results for CCOc1ccc(NC(=O)N2CC=C(c3c[nH]c4ccccc34)CC2)cc1 ?
Lassa entry inh: -25.9%[46.1 µM]; Vaccinia mCherry: -7.5%; HCMV antiviral: 0.0; Vaccinia Venus: -20.7%

What do the screens show for `COc1ccc(-c2csc(C(O)c3cccc(OC)c3)n2)cc1` (stereo not drawn)?
Vaccinia mCherry: 6.5%; HCMV antiviral: -67.7*; Vaccinia Venus: -14.0%

How did CCOC(=O)c1c(NC(=O)CSc2nnnn2C)sc(C)c1-c1ccc(C)cc1 do in these assays?
MARV entry inh: 23.1µM*; HCV inhibitor: inconclusive; Lassa entry inh: inconclusive; HCMV antiviral: inconclusive

What do the screens show for `O=C(Nc1ccc2oc(=O)ccc2c1)c1cc([N+](=O)[O-])ccc1N1CCOCC1`?
MARV entry inh: 2.2%[46.1 µM]; HCV inhibitor: -14.9%; Lassa entry inh: 8.2%[46.1 µM]; Vaccinia mCherry: inactive; HCMV antiviral: 0.0; Vaccinia Venus: -6.3%

What do the screens show for `O=C(NNC(=S)NC(=O)c1ccc(Br)cc1)c1cccc([N+](=O)[O-])c1`?
HCV inhibitor: -15.3%; HCMV antiviral: -104.6*

How did COc1ccc(N2CCN(C(=O)c3ccc(CNS(=O)(=O)c4cccc(OC)c4)cc3)CC2)cc1 do in these assays?
MARV entry inh: -18.6%[46.1 µM]; HCV inhibitor: 3.55µM*; Lassa entry inh: inconclusive; Vaccinia mCherry: inconclusive; HCMV antiviral: -37.8; Vaccinia Venus: -21.6%

Results for CCN1CCN(S(=O)(=O)c2ccc(C(=O)Nc3sc4c(c3C(N)=O)CCN(CC)C4)cc2)CC1 ?
MARV entry inh: 8.91µM*; HCV inhibitor: -26.2%; Lassa entry inh: inconclusive; Vaccinia mCherry: -17.0%; HCMV antiviral: -3.0; Vaccinia Venus: -29.1%

Results for O=C(NCc1ccc(F)cc1)c1ccc(N2CCc3ccccc32)c([N+](=O)[O-])c1 ?
MARV entry inh: inconclusive; HCV inhibitor: inconclusive; Lassa entry inh: 18.4µM*; Vaccinia mCherry: -4.8%; HCMV antiviral: inconclusive; Vaccinia Venus: -16.2%

Results for CCN=c1scc(-c2ccc(F)cc2)n1/N=C/c1ccccn1 ?
MARV entry inh: inconclusive; HCV inhibitor: -12.0%; Lassa entry inh: inconclusive; Vaccinia mCherry: -7.5%; HCMV antiviral: -88.4*; Vaccinia Venus: -8.2%

How did COc1cc(/C=N/O)ccc1OCc1ccc(Cl)cc1 do in these assays?
HCMV antiviral: 136.7

Results for COc1ccc(C(CC(=O)Nc2ccc(F)c(Cl)c2)N2Cc3ccccc3C2=O)cc1OC (stereo not drawn) ?
Lassa entry inh: -5.6%[46.1 µM]; Vaccinia mCherry: 4.6%; HCMV antiviral: -8.8; Vaccinia Venus: -6.6%

How did CN(Cc1ccccc1)C(=O)c1cccc(NC(=O)Cc2ccc(NC(=O)C3CCN(C(=O)C4CCC4)CC3)cc2)c1 do in these assays?
HCV inhibitor: 14.1µM*; Vaccinia mCherry: -14.9%; HCMV antiviral: -23.1; Vaccinia Venus: 0.0%

How did CCOC(=O)C1=C(c2ccccc2)NC(=O)NC1c1ccc(O)c(OCC)c1 (stereo not drawn) do in these assays?
MARV entry inh: 8.8%[46.1 µM]; HCV inhibitor: -4.9%; Lassa entry inh: -14.2%[46.1 µM]; Vaccinia mCherry: -14.5%; HCMV antiviral: -30.3; Vaccinia Venus: -13.4%

How did Cc1cc(Nc2cc(F)ccc2C)nc(-n2nc(C)cc2C)n1 do in these assays?
Lassa entry inh: inconclusive; Vaccinia mCherry: -12.5%[7.34 µM]; HCMV antiviral: -80.0*; Vaccinia Venus: -15.6%[7.34 µM]

Results for O=C(CSc1nc2ccccc2nc1N1CCCC1)Nc1ccc(F)cc1 ?
HCV inhibitor: inconclusive; Vaccinia mCherry: inactive; HCMV antiviral: -65.5*; Vaccinia Venus: -9.7%

How did Cc1cccc2sc(N(CCN(C)C)C(=O)C3CCN(S(=O)(=O)c4cccs4)CC3)nc12 do in these assays?
MARV entry inh: -2.1%; HCV inhibitor: inconclusive; Lassa entry inh: 10.5%; Vaccinia mCherry: -6.6%; HCMV antiviral: -4.8; Vaccinia Venus: -18.9%

Results for Cc1cc(C(=O)CCl)c(C)n1CCc1ccccc1 ?
MARV entry inh: inconclusive; HCV inhibitor: 8.91µM*; Lassa entry inh: inconclusive; Vaccinia mCherry: -13.7%; HCMV antiviral: -100.4*; Vaccinia Venus: 8.9%

How did O=C(NCc1ccccc1)c1ccc(N2CCC3(CC2)CC(c2ccc(Cl)cc2)=NO3)c([N+](=O)[O-])c1 do in these assays?
HCV inhibitor: 4.47µM*; Vaccinia mCherry: 0.0%; HCMV antiviral: inconclusive; Vaccinia Venus: -7.5%

How did CCN(CC)C(=O)CN1C(=O)COc2ccc(S(=O)(=O)N3CCOCC3)cc21 do in these assays?
MARV entry inh: 6.8%[46.1 µM]; Lassa entry inh: -0.5%[46.1 µM]; Vaccinia mCherry: -6.9%; HCMV antiviral: 1.3; Vaccinia Venus: -10.2%

What do the screens show for `CC(C)(C)c1ccc(C(=O)N2CCCC(c3nc4c(nnn4Cc4cccc(F)c4)c(=O)[nH]3)C2)cc1` (stereo not drawn)?
MARV entry inh: 0.9%[46.1 µM]; Lassa entry inh: -22.5%[46.1 µM]; Vaccinia mCherry: -9.2%; HCMV antiviral: 4.2; Vaccinia Venus: -10.0%

Results for COc1ccc(/C(C)=N/NC(=O)CNC(=O)COc2ccccc2)c(OC)c1 ?
MARV entry inh: 21.3%[46.1 µM]; HCV inhibitor: -15.0%; Lassa entry inh: -6.5%[46.1 µM]; Vaccinia mCherry: -3.2%; HCMV antiviral: -35.4; Vaccinia Venus: -21.3%

Results for COc1ccc2c3c([nH]c2c1)[C@@H](CO)N(C(=O)c1ccccc1)CC31CN(C(=O)CC2CC2)C1 ?
HCMV antiviral: 5.0

How did Cc1ccc(N2C(=O)CS(=O)(=O)C23C(=O)N(Cc2cccc(F)c2)c2ccccc23)cc1Cl (stereo not drawn) do in these assays?
MARV entry inh: inconclusive; Lassa entry inh: -10.5%[46.1 µM]; Vaccinia mCherry: 1.0%; HCMV antiviral: -9.8; Vaccinia Venus: -7.5%

How did COc1cccc(Nc2nc(N)nc(C(F)(F)F)n2)c1 do in these assays?
MARV entry inh: inconclusive; HCV inhibitor: -20.9%; Lassa entry inh: 7.4%; HCMV antiviral: 38.4

Results for c1ccc(COc2cccc(-c3cc4nc(NCc5ccc6c(c5)OCO6)ccn4n3)c2)cc1 ?
Vaccinia mCherry: -28.8%; HCMV antiviral: 22.2; Vaccinia Venus: -13.5%

What do the screens show for `CC(C)Oc1cccc(C(=O)C2CCCN(Cc3ccc(Oc4ncccn4)cc3)C2)c1` (stereo not drawn)?
MARV entry inh: inconclusive; HCV inhibitor: inconclusive; Lassa entry inh: -24.6%; Vaccinia mCherry: -16.8%; HCMV antiviral: inconclusive; Vaccinia Venus: -3.8%

Results for COc1cccc(CNCCSc2nnnn2C)c1OCc1ccc(Cl)cc1 ?
MARV entry inh: 10µM*; Lassa entry inh: -1.0%[46.1 µM]; Vaccinia mCherry: inactive; HCMV antiviral: inconclusive; Vaccinia Venus: -22.9%

What do the screens show for `COc1ccc(CN2CCN(c3ccccc3)CC2)c(C)c1C`?
MARV entry inh: inconclusive; HCV inhibitor: -5.7%; Lassa entry inh: 10.3µM*; HCMV antiviral: -19.0

How did COc1ccc(CCC(=O)Nc2cc(Cl)ccc2N2CCN(C)CC2)cc1 do in these assays?
MARV entry inh: inconclusive; HCV inhibitor: inconclusive; Lassa entry inh: -26.8%; HCMV antiviral: -3.4; Vaccinia Venus: inconclusive

What do the screens show for `Cc1cc(C)n(-c2nc3ccccc3nc2Nc2ccc3[nH]c(=O)[nH]c3c2)n1`?
MARV entry inh: -17.9%; HCV inhibitor: 11.2µM*; Lassa entry inh: 7.4%; Vaccinia mCherry: -27.6%; HCMV antiviral: -13.7; Vaccinia Venus: -18.8%

Results for CCCCc1ccc(C2C3=C(CC(C)(C)CC3=O)NC3=C2C(=O)c2ccccc23)cc1 (stereo not drawn) ?
MARV entry inh: inconclusive; HCV inhibitor: 12.6µM*; Lassa entry inh: inconclusive; Vaccinia mCherry: -29.6%; HCMV antiviral: -86.0*; Vaccinia Venus: inconclusive

What do the screens show for `Cc1sc2ncnc(N3CCC(C(=O)N(C)CC(=O)Nc4ccccc4Cl)CC3)c2c1C`?
MARV entry inh: inconclusive; Lassa entry inh: 10µM*; Vaccinia mCherry: -24.0%; HCMV antiviral: -78.8*; Vaccinia Venus: -27.8%

Assay outcomes from PubChem.
